# Results published in PubChem BioAssay (NCI).
# Compounds without any hit were thinned out: in the full panel of roughly 79,000, 15% have a hit. A number with no mark means an inactive call. Calls of active or inactive are those of the source. Rule as the data show it: active = growth inhibition above about 70%; inactive = the rest.
# What was measured:
# [1] = NCI Yeast Anticancer Drug Screen. Data for the mec2-1 strain (AID 157); conditions: S. cerevisiae mec2-1 strain, stronger effect = higher value
# Method in brief: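 Readout is yeast growth inhibition, normalised to vehicle-treated controls, in the mec2-1 strain exposed to compound.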
# [2] = NCI Yeast Anticancer Drug Screen. Data for the rad14 strain (AID 159);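 also: 0% = growth of vehicle-treated control cultures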; conditions: S. cerevisiae rad14 strain growth inhibition, stronger effect = higher value
# Method in brief: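 A mutant yeast strain defective in DNA damage repair is treated with compound; inhibition of its growth is scored against untreated, vehicle-exposed cultures.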
# [3] = NCI Yeast Anticancer Drug Screen. Data for the sgs1 mgt1 strain (AID 161);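 also: 0% = growth of cultures given vehicle only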; conditions: S. cerevisiae sgs1 mgt1 strain, stronger effect = higher value
# Method in brief: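 Yeast cells carrying a defined DNA-repair defect were exposed to test compounds. Growth inhibition was measured relative to vehicle-treated controls.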
# [4] = NCI Yeast Anticancer Drug Screen. Data for the CLN2oe strain (AID 163);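 also: 0% = growth of vehicle-only control cultures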; conditions: S. cerevisiae CLN2oe strain, stronger effect = higher value
# Method in brief: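 Values reflect how much compound exposure reduced yeast growth, referenced to vehicle-exposed cells. Assay organism is a strain with a defined genetic change affecting cell-cycle control.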
# [5] = NCI Yeast Anticancer Drug Screen. Data for the cln2 rad14 strain (AID 165);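 also: 0% = growth equal to vehicle treated cultures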; conditions: S. cerevisiae cln2 rad14 strain, stronger effect = higher value
# Method in brief: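 Relative to vehicle controls, growth inhibition of compound-treated cln2 rad14 yeast was recorded.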
# [6] = NCI Yeast Anticancer Drug Screen. Data for the bub3 strain (AID 167); conditions: S. cerevisiae bub3 mutant strain, stronger effect = higher value
# Method in brief: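 Steps: expose the mutant yeast strain to compound; grow alongside vehicle-treated cultures; measure growth; express inhibition against the vehicle cultures.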
# [7] = NCI Yeast Anticancer Drug Screen. Data for the wt2 strain (AID 169);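 also: 0% = growth of vehicle-treated yeast cultures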; conditions: S. cerevisiae wt2 strain growth inhibition, stronger effect = higher value
# Method in brief: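 Values express reduction in yeast growth under compound treatment, referenced to vehicle-treated cells.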
# [8] = NCI Yeast Anticancer Drug Screen. Data for the mlh1 strain (AID 171);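 also: 0% = growth of vehicle-treated control cultures of the same strain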; conditions: S. cerevisiae mlh1 strain growth inhibition, stronger effect = higher value
# Method in brief: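 Steps: expose the defined-mutant yeast strain to compound; expose a parallel culture to vehicle; measure growth; express compound effect as inhibition relative to the vehicle culture.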
# [9] = NCI Yeast Anticancer Drug Screen. Data for the sgs1 strain (AID 173);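 also: 0% = growth of vehicle-only control cultures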; conditions: S. cerevisiae sgs1 mutant, stronger effect = higher value
# Method in brief: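 Treat defined-mutant yeast with compound; measure growth; calculate inhibition relative to vehicle-treated cells.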
# [10] = NCI Yeast Anticancer Drug Screen. Data for the mlh1 rad18 strain (AID 175); conditions: S. cerevisiae mlh1 rad18 strain growth inhibition, stronger effect = higher value
# Method in brief: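 Test agents were incubated with a yeast strain of defined genotype (DNA damage repair defect). Inhibition of growth was derived by comparison with vehicle-exposed cultures.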
# [11] = NCI Yeast Anticancer Drug Screen. Data for the rad18 strain (AID 177); conditions: S. cerevisiae rad18 mutant growth inhibition, stronger effect = higher value
# Method in brief: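 A genetically defined yeast mutant impaired in DNA damage repair was treated with test compounds, then its growth was measured against cultures receiving vehicle alone.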
# [12] = NCI Yeast Anticancer Drug Screen. Data for the rad52 strain (AID 147);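 also: 0% = growth of vehicle-treated control cultures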; conditions: S. cerevisiae rad52 mutant growth inhibition, stronger effect = higher value
# Method in brief: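 Screen used a yeast mutant impaired in DNA repair. After compound exposure, growth was measured. Values reflect inhibition compared with vehicle-treated cells.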
# [13] = NCI Yeast Anticancer Drug Screen. Data for the wt1 strain (AID 149);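 also: 0% = growth of vehicle-treated wt1 cultures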; conditions: S. cerevisiae wt1 strain (SPY 50644) growth inhibition, stronger effect = higher value
# Method in brief: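 Compounds are added to wt1 yeast cultures. Growth is then measured. Inhibition is expressed relative to vehicle-treated controls.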
# [14] = NCI Yeast Anticancer Drug Screen. Data for the rad50EPP+ strain (AID 151);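 also: 0% = growth of vehicle-treated control cultures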; conditions: S. cerevisiae rad50 mutant strain, stronger effect = higher value
# Method in brief: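 Exposing the rad50EPP+ strain to each compound, growth was compared with vehicle-only cultures to give inhibition.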
# [15] = NCI Yeast Anticancer Drug Screen. Data for the rad50 strain (AID 155);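 also: 0% = growth of vehicle-only cultures of the same strain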; conditions: S. cerevisiae rad50 strain growth inhibition, stronger effect = higher value
# Method in brief: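 Inhibition values express reduced yeast growth in compound-treated cultures relative to vehicle-treated controls.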
# [16] = at 5.0 µM (retest, dose inferred, filed as 0.5)
# [17] = at 50.0 µM (retest, dose inferred, filed as 5.0)
smiles,measurement,setting,value
Oc1ccc(C=Nc2ccccc2O)cc1,growth inhibition,[1]; at 100.0 µM,65%
same,growth inhibition,[2]; at 1.2 µM,17%
same,growth inhibition,[2]; at 3.7 µM,16%
same,growth inhibition,[2]; at 11.0 µM,20%
same,growth inhibition,[2]; at 33.0 µM,25%
same,growth inhibition,[2]; at 100.0 µM,38%
same,growth inhibition,[3]; [16],15%
same,growth inhibition,[3]; [17],42%
same,growth inhibition,[3]; at 50.0 µM,28.8%
same,growth inhibition,[4]; at 1.2 µM,47%
same,growth inhibition,[4]; at 3.7 µM,58%
same,growth inhibition,[4]; at 11.0 µM,60%
same,growth inhibition,[4]; at 33.0 µM,56%
same,growth inhibition,[4]; at 100.0 µM,64%
same,growth inhibition,[5]; [16],11%
same,growth inhibition,[5]; [17],31%
same,growth inhibition,[5]; at 50.0 µM,1.55%
same,growth inhibition,[6]; at 1.2 µM,75% (active)
same,growth inhibition,[6]; at 3.7 µM,82% (active)
same,growth inhibition,[6]; [16],55%
same,growth inhibition,[6]; at 11.0 µM,81% (active)
same,growth inhibition,[6]; at 33.0 µM,83% (active)
same,growth inhibition,[6]; [17],86% (active)
same,growth inhibition,[6]; at 50.0 µM,80.3% (active)
same,growth inhibition,[6]; at 100.0 µM,92% (active)
same,growth inhibition,[7]; at 1.2 µM,25%
same,growth inhibition,[7]; at 3.7 µM,30%
same,growth inhibition,[7]; at 11.0 µM,33%
same,growth inhibition,[7]; at 33.0 µM,43%
same,growth inhibition,[7]; at 100.0 µM,65%
same,growth inhibition,[8]; at 1.2 µM,32%
same,growth inhibition,[8]; at 3.7 µM,45%
same,growth inhibition,[8]; at 11.0 µM,36%
same,growth inhibition,[8]; at 33.0 µM,45%
same,growth inhibition,[8]; at 100.0 µM,73% (active)
same,growth inhibition,[9]; at 1.2 µM,32%
same,growth inhibition,[9]; at 3.7 µM,36%
same,growth inhibition,[9]; at 11.0 µM,37%
same,growth inhibition,[9]; at 33.0 µM,51%
same,growth inhibition,[9]; at 100.0 µM,67%
same,growth inhibition,[10]; [16],48%
same,growth inhibition,[10]; [17],86% (active)
same,growth inhibition,[10]; at 50.0 µM,70% (active)
same,growth inhibition,[11]; at 1.2 µM,61%
same,growth inhibition,[11]; at 3.7 µM,78% (active)
same,growth inhibition,[11]; at 11.0 µM,76% (active)
same,growth inhibition,[11]; at 33.0 µM,75% (active)
same,growth inhibition,[11]; at 100.0 µM,85% (active)
CC(C)(C)[OH+][O-].[O-]c1ccc(Cl)cc1C=Nc1ccc(Cl)cc1[O-].[O]=[V],growth inhibition,[12]; at 1.2 µM,0%
same,growth inhibition,[12]; at 3.7 µM,4%
same,growth inhibition,[12]; at 11.0 µM,11%
same,growth inhibition,[12]; at 33.0 µM,30%
same,growth inhibition,[12]; at 100.0 µM,59%
same,growth inhibition,[13]; at 1.2 µM,12%
same,growth inhibition,[13]; at 3.7 µM,11%
same,growth inhibition,[13]; at 11.0 µM,15%
same,growth inhibition,[13]; at 33.0 µM,19%
same,growth inhibition,[13]; at 100.0 µM,29%
same,growth inhibition,[14]; at 1.2 µM,0%
same,growth inhibition,[14]; at 3.7 µM,10%
same,growth inhibition,[14]; at 11.0 µM,26%
same,growth inhibition,[14]; at 33.0 µM,43%
same,growth inhibition,[14]; at 100.0 µM,60%
same,growth inhibition,[15]; at 1.2 µM,-3%
same,growth inhibition,[15]; at 3.7 µM,34%
same,growth inhibition,[15]; [16],19%
same,growth inhibition,[15]; at 11.0 µM,44%
same,growth inhibition,[15]; at 33.0 µM,46%
same,growth inhibition,[15]; [17],17%
same,growth inhibition,[15]; at 50.0 µM,93.8% (active)
same,growth inhibition,[15]; at 100.0 µM,83% (active)
same,growth inhibition,[1]; at 1.2 µM,10%
same,growth inhibition,[1]; at 3.7 µM,17%
same,growth inhibition,[1]; [16],24%
same,growth inhibition,[1]; at 11.0 µM,13%
same,growth inhibition,[1]; at 33.0 µM,31%
same,growth inhibition,[1]; [17],9%
same,growth inhibition,[1]; at 50.0 µM,94.5% (active)
same,growth inhibition,[1]; at 100.0 µM,56%
same,growth inhibition,[2]; at 1.2 µM,4%
same,growth inhibition,[2]; at 3.7 µM,9%
same,growth inhibition,[2]; at 11.0 µM,12%
same,growth inhibition,[2]; at 33.0 µM,26%
same,growth inhibition,[2]; at 100.0 µM,54%
same,growth inhibition,[3]; [16],20%
same,growth inhibition,[3]; [17],40%
same,growth inhibition,[3]; at 50.0 µM,91.5% (active)
same,growth inhibition,[4]; at 1.2 µM,-3%
same,growth inhibition,[4]; at 3.7 µM,-3%
same,growth inhibition,[4]; at 11.0 µM,0%
same,growth inhibition,[4]; at 33.0 µM,11%
same,growth inhibition,[4]; at 100.0 µM,26%
same,growth inhibition,[5]; [16],6%
same,growth inhibition,[5]; [17],3%
same,growth inhibition,[5]; at 50.0 µM,90.5% (active)
same,growth inhibition,[6]; at 1.2 µM,19%
same,growth inhibition,[6]; at 3.7 µM,30%
same,growth inhibition,[6]; [16],41%
same,growth inhibition,[6]; at 11.0 µM,45%
same,growth inhibition,[6]; at 33.0 µM,58%
same,growth inhibition,[6]; [17],16%
same,growth inhibition,[6]; at 50.0 µM,92.7% (active)
same,growth inhibition,[6]; at 100.0 µM,76% (active)
same,growth inhibition,[7]; at 1.2 µM,14%
same,growth inhibition,[7]; at 3.7 µM,24%
same,growth inhibition,[7]; at 11.0 µM,13%
same,growth inhibition,[7]; at 33.0 µM,20%
same,growth inhibition,[7]; at 100.0 µM,30%
same,growth inhibition,[8]; at 1.2 µM,8%
same,growth inhibition,[8]; at 3.7 µM,10%
same,growth inhibition,[8]; at 11.0 µM,9%
same,growth inhibition,[8]; at 33.0 µM,15%
same,growth inhibition,[8]; at 100.0 µM,38%
same,growth inhibition,[9]; at 1.2 µM,12%
same,growth inhibition,[9]; at 3.7 µM,16%
same,growth inhibition,[9]; at 11.0 µM,23%
same,growth inhibition,[9]; at 33.0 µM,33%
same,growth inhibition,[9]; at 100.0 µM,53%
same,growth inhibition,[10]; [16],24%
same,growth inhibition,[10]; [17],12%
same,growth inhibition,[10]; at 50.0 µM,95.2% (active)
same,growth inhibition,[11]; at 1.2 µM,4%
same,growth inhibition,[11]; at 3.7 µM,19%
same,growth inhibition,[11]; at 11.0 µM,24%
same,growth inhibition,[11]; at 33.0 µM,47%
same,growth inhibition,[11]; at 100.0 µM,78% (active)
